Measurements reported in the supplement of paper PMC3334620.
The full ranking holds about 33,000 sequences; the median of “E-score (-0.5 to 0.5)” is about -0.0014, and the highest 2% start at about 0.25. The sample as a whole holds a higher share of the highest values than the screen did.

What follows are sequences tested against T1, Cad1 (UniProt P24813) (assay: PBM E-score (8-mer binding enrichment) (E-score (-0.5 to 0.5)); higher = stronger / more preferred TF binding). Conditions: protein concentration: 100 nM; construct: GST-full length.
T1 sequence: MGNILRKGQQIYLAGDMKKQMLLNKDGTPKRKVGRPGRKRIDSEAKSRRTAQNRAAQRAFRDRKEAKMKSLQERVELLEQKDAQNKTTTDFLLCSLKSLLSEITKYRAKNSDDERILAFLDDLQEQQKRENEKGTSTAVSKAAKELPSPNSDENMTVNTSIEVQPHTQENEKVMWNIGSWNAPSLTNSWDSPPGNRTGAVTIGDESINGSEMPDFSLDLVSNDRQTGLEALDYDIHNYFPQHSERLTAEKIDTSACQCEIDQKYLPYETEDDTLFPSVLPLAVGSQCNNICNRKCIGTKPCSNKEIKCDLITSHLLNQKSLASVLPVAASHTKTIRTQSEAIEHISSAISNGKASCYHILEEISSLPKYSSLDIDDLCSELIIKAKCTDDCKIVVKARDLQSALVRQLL
Outline: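 For each ungapped eight-base word taken together with its reverse complement, the Universal PBM Analysis Suite assigned an E-score. Binding data came from GST-tagged yeast transcription factors, applied at about 100-200 nM, on universal all-10-mer Agilent arrays made double-stranded by primer extension. Fluorescent anti-GST marked bound protein, and scans were normalised with masliner.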
For GAAGAACA, the “PBM E-score” value was 0.121.
CCGGGTAG was tested, and the “PBM E-score” value was 0.00529.
With CAACCGTG the “PBM E-score” value was 0.00095.
In the case of AAGGCCAT, the “PBM E-score” value is reported as 0.0298.
For AAACAAAA, the “PBM E-score” value was -0.0143.
For AACGCGAA, the “PBM E-score” value was 0.298.
In the case of CCAATTAG, the “PBM E-score” value is reported as 0.223.
With CTTTACTA the “PBM E-score” value was 0.213.
For ATAATCCG, the “PBM E-score” value was 0.119.
For CGATCGGA, the “PBM E-score” value was 0.0447.
With ACTCGAGT the “PBM E-score” value was 0.311.
For AATTTAAT, the “PBM E-score” value was 0.252.
With AGCTCACT the “PBM E-score” value was -0.0157.
AAGCACAT was tested, and the “PBM E-score” value was 0.254.
In the case of GTGACTTA, the “PBM E-score” value is reported as 0.1.
For ATTCGTTC, the “PBM E-score” value was 0.09.
In the case of AACTTGGG, the “PBM E-score” value is reported as -0.0849.
In the case of CGCACTAC, the “PBM E-score” value is reported as 0.0013.
For CTTATAAA, the “PBM E-score” value was 0.275.
In the case of AATATCCA, the “PBM E-score” value is reported as 0.0727.
In the case of CTTTGTAA, the “PBM E-score” value is reported as 0.333.
With GTATCAAC the “PBM E-score” value was -0.0681.
With ATCAATTC the “PBM E-score” value was -0.026.
ATAAGATA was tested, and the “PBM E-score” value was 0.264.
ATGAAAAG was tested, and the “PBM E-score” value was 0.0321.
In the case of AAAGATAG, the “PBM E-score” value is reported as 0.00786.
CGAATACC was tested, and the “PBM E-score” value was -0.104.
In the case of CGAACTCC, the “PBM E-score” value is reported as 0.0429.
With GAGACGTA the “PBM E-score” value was -0.0175.
With CCTCCTTC the “PBM E-score” value was -0.165.
For ACGGATCA, the “PBM E-score” value was 0.215.
For ACAAGCGG, the “PBM E-score” value was 0.0904.
In the case of GACTAGTA, the “PBM E-score” value is reported as -0.117.
With GGAACTAC the “PBM E-score” value was -0.0515.
CCCAAGAA was tested, and the “PBM E-score” value was 0.0477.
For GGGTAGAC, the “PBM E-score” value was -0.191.
For CTAGCTAG, the “PBM E-score” value was 0.279.
For ATGACGTC, the “PBM E-score” value was 0.0734.
ATAAGAAC was tested, and the “PBM E-score” value was 0.205.
GTTTACTA was tested, and the “PBM E-score” value was 0.195.
GATATTAC was tested, and the “PBM E-score” value was 0.293.
GCAAGAAC was tested, and the “PBM E-score” value was 0.0479.
With ATTCCTTC the “PBM E-score” value was 0.105.
In the case of GAGTTGAC, the “PBM E-score” value is reported as -0.0116.
With AGAAATTC the “PBM E-score” value was 0.13.
TAAACGTA was tested, and the “PBM E-score” value was 0.172.
In the case of ACGGATCC, the “PBM E-score” value is reported as -0.0362.
For CTAGCTAC, the “PBM E-score” value was -0.0695.
For ATTTTCCC, the “PBM E-score” value was 0.00868.
GTATTCAA was tested, and the “PBM E-score” value was 0.14.
With ATCGTGCG the “PBM E-score” value was 0.325.
AGCAGATA was tested, and the “PBM E-score” value was -0.0464.
With TCTGAGCA the “PBM E-score” value was 0.0835.
With CCTGATTC the “PBM E-score” value was 0.0985.
In the case of AATATGTA, the “PBM E-score” value is reported as 0.206.
ATGCCAAT was tested, and the “PBM E-score” value was -0.0122.
With GCAGAGGA the “PBM E-score” value was 0.0638.
In the case of CTATGATA, the “PBM E-score” value is reported as 0.0824.
In the case of CCGCGCAA, the “PBM E-score” value is reported as 0.0795.
In the case of ATTTGTAG, the “PBM E-score” value is reported as 0.0654.
GACATGTA was tested, and the “PBM E-score” value was 0.0721.
For CTCACTGA, the “PBM E-score” value was -0.0364.
For CTAATCCA, the “PBM E-score” value was 0.131.
CGGTTGGC was tested, and the “PBM E-score” value was 0.0738.
With ATGTGGCC the “PBM E-score” value was -0.0491.
ATGAAAAA was tested, and the “PBM E-score” value was 0.27.
With TATACTAA the “PBM E-score” value was 0.107.
In the case of CCAAAGGG, the “PBM E-score” value is reported as -0.0732.
In the case of AACATAAG, the “PBM E-score” value is reported as 0.261.
AAAGCGCA was tested, and the “PBM E-score” value was -0.0636.
In the case of AAATTAGA, the “PBM E-score” value is reported as 0.191.
In the case of TGCTGAAA, the “PBM E-score” value is reported as -0.0176.
For AAGGCACA, the “PBM E-score” value was -0.0665.
With CGGGGGAG the “PBM E-score” value was -0.432.
AAGTCCTC was tested, and the “PBM E-score” value was -0.0441.
For GACATTCC, the “PBM E-score” value was -0.0262.
For CTAATTTA, the “PBM E-score” value was 0.199.
For ACCCGCGT, the “PBM E-score” value was -0.00317.
GATTAATC was tested, and the “PBM E-score” value was 0.355.
For ATTAAAAT, the “PBM E-score” value was 0.253.
With ATAACAAG the “PBM E-score” value was 0.205.
CAGCTCGA was tested, and the “PBM E-score” value was 0.0283.
TTAATAAA was tested, and the “PBM E-score” value was 0.389.
With ATTAATTC the “PBM E-score” value was 0.304.
For ATTACTCC, the “PBM E-score” value was 0.0689.
With GACATTAA the “PBM E-score” value was 0.124.
